Source: PubChem BioAssay AID1508622 (National Center for Advancing Translational Sciences (NCATS), 2021)
Unmarked numbers belong to inactive results. The source made the active and inactive calls. The call rests on the fitted dose curve; in most records, active means well fitted activation curve with a large enough effect; inconclusive means small, poorly fitted or top-dose-only effect; inactive means no such curve, though single readings can be large or run the other way.

Test: Confirmatory qHTS for Identification of Small Molecule Activators of Huntingtin-Antisense Promoter Activity
Conditions: HEK293 HTT-AS promoter firefly luciferase reporter, 24 h; series mostly up to 57.5 µM; activity change, positive = activation: at the top concentration
Method in brief: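 HEK293 luciferase reporter cells, 2,500/well, cultured 24 h, then exposed to compounds at up to 57.5 uM final for 24 h at 37C. Firefly luciferase luminescence read; normalized to vehicle (0%) and zero RLU (-100%).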
Potency means the concentration at half of the fitted maximal effect.

SMILES | activity change, positive = activation [%] | Potency
COc1ccc(N2CCN(C(CNC(=O)c3ccc(C)cc3)c3ccc4c(c3)OCO4)CC2)cc1 (centres undefined) | -26.2 | –
Cc1ccc(-c2nc(S(=O)(=O)c3ccccc3)c(SCC(=O)NC3CCCCC3)o2)cc1 | -23.6 | –
COc1cc(CNc2ccc3[nH]c(=O)[nH]c3c2)cc(Br)c1OCc1ccc(F)cc1 | -25 | –
Cc1ccc(Nc2cc(C)nc(-n3nc(C)cc3C)n2)cc1 | 8.96 | –
COc1ccc(CCNc2nc3c(c(=O)n(C)c(=O)n3C)n2Cc2ccc(F)cc2)cc1OC | -52.7 | –
COc1ccc(-n2c(/C=C/c3cccc4ccccc34)nc3ccccc3c2=O)cc1Cl | -15.7 | –
Cc1ccc2onc(CC(=O)N3CCN(c4cc(Cl)ccc4C)CC3)c2c1 | -8.46 | –
COc1ccc(Br)cc1CNC(=O)CSc1n[nH]c(-c2ccccc2)n1 | -62.6 | –
Cc1cccc(-n2nc(C)c(C(=O)N3CCN(c4ccccc4)CC3)c2-n2cccc2)c1 | -44.8 | –
CCS(=O)(=O)c1oc(-c2ccc(F)cc2)nc1S(=O)(=O)c1ccc(Br)cc1 | 0.868 | –
CN(C)Cc1c(C(=O)NCCOc2ccc(C(=O)NO)cc2)oc2ccccc12 | – | 7.57 µM (active)
CC(C)[C@H](CO)Nc1nc(Nc2ccc(C(=O)O)c(Cl)c2)c2ncn(C(C)C)c2n1 | -3.92 | –
CC1=C(C(=O)OCc2ccc(C)cc2)C(c2ccccc2Cl)CC(=O)N1 (centres undefined) | -40 | –
CCCCN(CC)C(=O)C1CCC(CNS(=O)(=O)c2cccc3nsnc23)CC1 (centres undefined) | -35.2 | –
CC(C)c1ccc(Cc2cnc(NC(=O)c3ccc4c(c3)CC(c3ccccc3)OC4=O)s2)cc1 (centres undefined) | -64.6 | –
COc1ccccc1C(=O)Nc1nc2n(n1)C(c1ccc(F)cc1)C=C(c1ccc(Cl)cc1)N2 (centres undefined) | -13.7 | –
Cc1ccc(C)c(N2CCN(S(=O)(=O)c3ccc(C(=O)N(C)C)s3)CC2)c1 | -84.7 | –
CCn1c(=O)n(CC)c2cc(N3CCCCC3)c(NC(=O)Nc3cc(Cl)ccc3OC)cc21 | -24.6 | –
Cc1ccc(CN(C(=O)COc2cccc(Cl)c2)c2ccccn2)o1 | -10.8 | –
CC(C)c1ccc(NC(=O)c2ccc(F)c(S(=O)(=O)N3CCc4ccccc43)c2)cc1 | -31.5 | –
COc1ccc(NC(=O)C(=O)c2cc(C)n(-c3ccc(C)cc3)c2C)cc1Cl | -74.2 | –
CCOC(=O)c1cccc(NC(=O)CCn2c(-c3ccc(F)cc3)cc(C(=O)OCC)c2C)c1 | -25 | –
Cc1ccc(C(=O)Nc2nc(-c3nnn(-c4cccc(Cl)c4C)c3C)ns2)cc1C | -64.7 | –
CCN(CCCNC(=O)CSc1cc(=O)n(CC)c2ccccc12)c1ccccc1 | -10.4 | –
